“And” between values parts separate entries of the source, which are not always exact repeats. Identical values can stand only once. A number with no mark means an inactive call. Records with an inconclusive call do not appear. Where a call stands in place of a potency, no number is given. The source made the active and inactive calls. Unless noted, calls come from the whole dose curve; as a rule, active = well fitted curve in the direction sought with a large enough effect; inconclusive = small, poorly fitted or top-dose-only effect, or another doubt; inactive = no such curve, though single readings can be large; an effect the other way counts as inactive or inconclusive.
Columns and labels:
[1] = molecular target: Cytochrome P450 1A2 (Homo sapiens) (UniProt P05177); assay: p450-cyp1a2 (AID 410; calls by dose curve; note: potency is the fitted concentration of half-maximal effect)
Chain of Cytochrome P450 1A2 (Homo sapiens) (P05177 whole entry, looked up): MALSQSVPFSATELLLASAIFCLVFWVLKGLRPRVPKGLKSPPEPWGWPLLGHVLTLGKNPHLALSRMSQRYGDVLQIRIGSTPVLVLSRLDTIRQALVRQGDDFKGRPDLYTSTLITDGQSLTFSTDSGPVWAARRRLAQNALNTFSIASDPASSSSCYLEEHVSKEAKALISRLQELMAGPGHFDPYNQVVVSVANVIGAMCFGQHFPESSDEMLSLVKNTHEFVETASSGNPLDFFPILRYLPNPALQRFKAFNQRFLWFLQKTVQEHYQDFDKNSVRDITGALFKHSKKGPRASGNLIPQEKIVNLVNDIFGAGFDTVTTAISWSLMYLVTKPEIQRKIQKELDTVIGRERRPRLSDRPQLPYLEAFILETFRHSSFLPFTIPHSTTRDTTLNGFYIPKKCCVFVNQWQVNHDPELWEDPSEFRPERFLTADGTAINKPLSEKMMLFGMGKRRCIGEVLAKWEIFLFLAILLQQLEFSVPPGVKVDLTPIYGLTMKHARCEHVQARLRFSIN
In short: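 Human CYP1A2 (20nM) demethylated Luciferin-ME at its Km (100uM) in 100mM KPO4. After 10 min compound preincubation, NADPH regeneration ran the reaction 60 min at room temperature. Luciferin was read by luminescence, normalized to 57 uM furafylline.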

[2] = NFAT Signaling Pathway (AID 444; active = well fitted curve in either direction with a large enough effect, not every such curve was filed as active;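 note: carbachol stimulus at about its EC50 of 1 µM final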); details: Jurkat NFAT-bla M1, carbachol, beta-lactamase ratio, 5 h; at 38 µM (top of the series)
In short: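 Jurkat cells carrying an NFAT-driven β-lactamase reporter and co-transfected muscarinic M1 receptor were treated with compound plus carbachol (1 uM final, an EC50 level) for 5 h at 37 °C. CCF4 loading followed for 1 h at RT; 460/530 nm ratio gave %activity.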

[3] = molecular target: Glucocorticoid receptor (Homo sapiens) (UniProt P04150); assay: GR-GFP Redistribution (AID 450;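 active = compounds whose dose series gives a full or clear partial fitted curve of increased nuclear translocation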; note: potency is the fitted concentration of half-maximal effect); details: U2OS GR-GFP nuclear translocation, laser cytometry, 2 h
Chain of Glucocorticoid receptor (Homo sapiens) (P04150 whole entry, looked up, the tested form may be a part): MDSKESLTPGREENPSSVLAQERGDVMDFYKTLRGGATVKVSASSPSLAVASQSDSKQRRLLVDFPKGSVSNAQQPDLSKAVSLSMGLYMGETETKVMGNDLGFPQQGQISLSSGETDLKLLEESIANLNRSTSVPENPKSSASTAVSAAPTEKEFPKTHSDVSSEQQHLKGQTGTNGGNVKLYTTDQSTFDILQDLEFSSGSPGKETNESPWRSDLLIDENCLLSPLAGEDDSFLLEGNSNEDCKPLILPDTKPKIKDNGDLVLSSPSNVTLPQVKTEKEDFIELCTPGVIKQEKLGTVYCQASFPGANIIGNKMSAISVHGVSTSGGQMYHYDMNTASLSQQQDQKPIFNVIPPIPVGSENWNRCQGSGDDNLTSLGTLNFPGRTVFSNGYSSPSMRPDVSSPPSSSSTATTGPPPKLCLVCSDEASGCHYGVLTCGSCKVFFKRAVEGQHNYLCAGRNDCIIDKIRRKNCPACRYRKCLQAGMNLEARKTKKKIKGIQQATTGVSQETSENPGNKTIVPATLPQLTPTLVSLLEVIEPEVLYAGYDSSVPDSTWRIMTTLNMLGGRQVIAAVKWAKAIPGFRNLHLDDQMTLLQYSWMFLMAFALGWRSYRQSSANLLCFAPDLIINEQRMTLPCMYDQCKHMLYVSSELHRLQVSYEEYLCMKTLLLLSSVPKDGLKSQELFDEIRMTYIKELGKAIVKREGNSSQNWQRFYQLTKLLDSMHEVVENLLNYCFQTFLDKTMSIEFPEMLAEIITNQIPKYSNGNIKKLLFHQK

[4] = molecular target: Glucocorticoid receptor (Homo sapiens) (UniProt P04150); assay: GR-EFC Redistribution (AID 451; calls by dose curve; note: potency is the fitted concentration of half-maximal effect); details: CHO-K1 GR-EFC translocation, beta-gal luminescence, 2 h
In short: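 CHO-K1 cells stably expressing nuclear-localized β-gal enzyme acceptor and GR fused C-terminally to the enzyme donor fragment; ligand-driven nuclear translocation restores β-gal by complementation. Compounds titrated up to 46 uM final, 2 h at 37 °C; luminescence read.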

[5] = molecular target: Mitogen-activated protein kinase 10 (Mus musculus) (UniProt Q61831); assay: JNK3 AlphaScreen Assay (AID 530; active = well fitted curve in either direction with a large enough effect, not every such curve was filed as active;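 note: kinase came from lysate of stimulated human HepG2 cells; signal reports phosphorylation of biotinylated GST-cJun 1-79 at Ser73 with 10 µM ATP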)
In short: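 JNK3 came from HepG2 lysates pre-activated with IL-1beta and TNF-alpha and phosphorylated biotinylated GST-cJun (1-79) at 10 uM ATP, pH 7.6, room temperature. Compounds were titrated. AlphaScreen signal used anti-phospho-cJun (Ser73) antibody.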

[6] = molecular target: 3',5'-cyclic-AMP phosphodiesterase 4B (Homo sapiens) (UniProt Q07343); assay: qHTS Assay for Inhibitors of PDE-IV (AID 607; active = well fitted activation curve with a large enough effect in the main read-out, with a control signal flat, not every such curve was filed as active)
Chain of 3',5'-cyclic-AMP phosphodiesterase 4B (Homo sapiens) (Q07343 whole entry, looked up): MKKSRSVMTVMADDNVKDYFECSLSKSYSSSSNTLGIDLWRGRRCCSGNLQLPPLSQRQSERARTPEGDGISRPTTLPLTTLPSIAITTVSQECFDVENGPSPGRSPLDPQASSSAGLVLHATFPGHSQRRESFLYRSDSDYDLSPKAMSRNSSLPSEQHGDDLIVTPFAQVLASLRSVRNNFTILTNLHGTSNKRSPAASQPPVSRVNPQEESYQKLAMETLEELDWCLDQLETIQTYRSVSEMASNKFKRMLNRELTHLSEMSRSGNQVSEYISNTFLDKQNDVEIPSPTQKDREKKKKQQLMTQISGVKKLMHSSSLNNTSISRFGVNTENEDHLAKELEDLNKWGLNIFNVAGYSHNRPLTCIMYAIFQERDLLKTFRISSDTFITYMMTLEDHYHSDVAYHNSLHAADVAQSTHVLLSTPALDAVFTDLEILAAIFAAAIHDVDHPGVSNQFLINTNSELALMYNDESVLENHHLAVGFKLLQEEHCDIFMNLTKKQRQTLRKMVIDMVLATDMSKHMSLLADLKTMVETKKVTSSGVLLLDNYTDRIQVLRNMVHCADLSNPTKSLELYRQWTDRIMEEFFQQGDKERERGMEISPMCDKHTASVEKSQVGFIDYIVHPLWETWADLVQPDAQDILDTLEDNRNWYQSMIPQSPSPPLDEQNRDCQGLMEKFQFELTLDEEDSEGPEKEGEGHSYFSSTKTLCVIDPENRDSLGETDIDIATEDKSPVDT
In short: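 ACTOne HEK293 cells carry a modified cAMP-gated CNG channel and express endogenous PDE4; plated 1000 cells/well, compounds up to 22.9 uM final. Membrane-potential dye fluorescence (ex 535/em 590) was read; parental cells received 10 uM forskolin + 100 uM RO 20-1724.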

[7] = molecular target: Guanine nucleotide-binding protein G(i) subunit alpha-1 (Homo sapiens) (UniProt P63096); assay: qHTS Assay for Inhibitors of RGS12 GoLoco Motif Activity (Green Fluorophore) (AID 879);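 note: negative values mean loss of peptide binding seen as reduced polarization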
Chain of Guanine nucleotide-binding protein G(i) subunit alpha-1 (Homo sapiens) (P63096 whole entry, looked up): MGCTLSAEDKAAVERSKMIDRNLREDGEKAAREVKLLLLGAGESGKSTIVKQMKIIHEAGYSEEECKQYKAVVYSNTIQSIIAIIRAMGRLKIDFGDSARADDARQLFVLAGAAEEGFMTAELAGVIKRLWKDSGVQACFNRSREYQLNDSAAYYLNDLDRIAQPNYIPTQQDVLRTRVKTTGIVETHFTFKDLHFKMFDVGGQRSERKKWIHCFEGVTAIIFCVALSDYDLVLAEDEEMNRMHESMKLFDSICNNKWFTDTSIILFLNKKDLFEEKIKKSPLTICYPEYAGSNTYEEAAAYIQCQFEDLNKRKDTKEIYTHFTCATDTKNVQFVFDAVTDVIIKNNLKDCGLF
In short: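 Fluorescence polarization assay: 50 nM Gαi1 with 10 nM FITC-labeled RGS12 GoLoco peptide in 10 mM Tris pH 7.5, 150 mM NaCl, 0.1 mM GDP, 0.05% NP40, 10 min at room temperature with compound.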

[8] = molecular target: Cytochrome P450 2C9 (Homo sapiens) (UniProt P11712); assay: qHTS Assay for Inhibitors and Substrates of Cytochrome P450 2C9 (AID 883); note: potency is the fitted concentration of half-maximal effect; nearly all actives have a fitted effect of over 60% in size
Chain of Cytochrome P450 2C9 (Homo sapiens) (P11712 whole entry, looked up): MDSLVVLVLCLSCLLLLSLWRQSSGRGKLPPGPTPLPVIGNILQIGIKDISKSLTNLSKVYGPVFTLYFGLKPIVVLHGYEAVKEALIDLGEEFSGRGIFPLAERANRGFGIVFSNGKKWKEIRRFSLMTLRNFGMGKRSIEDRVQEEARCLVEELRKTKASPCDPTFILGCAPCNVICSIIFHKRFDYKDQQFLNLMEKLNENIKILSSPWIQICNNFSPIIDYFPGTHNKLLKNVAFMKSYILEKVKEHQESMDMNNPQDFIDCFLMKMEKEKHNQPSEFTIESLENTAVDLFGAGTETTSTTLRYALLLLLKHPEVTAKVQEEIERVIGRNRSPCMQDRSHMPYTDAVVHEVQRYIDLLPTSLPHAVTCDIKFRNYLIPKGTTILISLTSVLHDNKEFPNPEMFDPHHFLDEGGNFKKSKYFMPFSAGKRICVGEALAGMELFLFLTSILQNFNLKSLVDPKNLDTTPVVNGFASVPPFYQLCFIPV
In short: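 CYP2C9 deoxyluciferin hydroxylation, 37C, 60 min with NADPH regeneration; 10nM enzyme, 100uM Luciferin-H (KM). Glo detection reagent stopped reaction; luminescence normalized to sulphaphenazole (57uM) full inhibition.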

[9] = molecular target: Cytochrome P450 3A4 (Homo sapiens) (UniProt P08684); assay: qHTS Assay for Inhibitors and Substrates of Cytochrome P450 3A4 (AID 884); note: potency is the fitted concentration of half-maximal effect; nearly all actives have a fitted effect of over 50% in size
Chain of Cytochrome P450 3A4 (Homo sapiens) (P08684 whole entry, looked up): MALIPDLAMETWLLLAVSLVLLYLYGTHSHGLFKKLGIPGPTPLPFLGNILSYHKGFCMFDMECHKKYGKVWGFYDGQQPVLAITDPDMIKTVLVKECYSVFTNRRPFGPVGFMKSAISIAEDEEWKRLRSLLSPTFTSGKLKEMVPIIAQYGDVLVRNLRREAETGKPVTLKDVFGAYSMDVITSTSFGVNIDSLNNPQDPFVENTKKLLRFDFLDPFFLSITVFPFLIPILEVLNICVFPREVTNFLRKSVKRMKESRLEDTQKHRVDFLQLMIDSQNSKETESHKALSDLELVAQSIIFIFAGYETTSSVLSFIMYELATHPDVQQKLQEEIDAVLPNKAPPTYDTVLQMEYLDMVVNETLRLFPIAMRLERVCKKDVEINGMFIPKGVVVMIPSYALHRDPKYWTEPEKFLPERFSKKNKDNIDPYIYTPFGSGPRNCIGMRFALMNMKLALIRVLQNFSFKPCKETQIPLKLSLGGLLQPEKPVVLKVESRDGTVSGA
In short: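 20 nM human CYP3A4 with 25 uM Luciferin-PPXE (at KM) in 200 mM KPO4, preincubated 10 min with compound; NADPH regeneration started a 60 min RT reaction. Luciferin detected by luminescence, normalized to 57 uM ketoconazole as full inhibition.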

[10] = molecular target: Cytochrome P450 3A4 (Homo sapiens) (UniProt P08684); assay: qHTS Assay for Activators of Cytochrome P450 3A4 (AID 885); note: nearly all actives have a fitted effect of over 65% in size
In short: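 20nM CYP3A4 + 25uM Luciferin-PPXE (=KM), 200mM KPO4; cpd 10 min RT; NADPH regen, 60 min RT; stop w/ detection buffer, 20 min; luminescence. Normalized to 57 uM ketoconazole.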

[11] = qHTS Assay for Identification of Small Molecule Antagonists for NFkB Signaling Pathway (AID 895; active = well fitted inhibition curve with a large enough effect in the signal ratio, with a control signal flat, not every such curve was filed as active; the % refers to the signal ratio)
In short: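 NFkB-bla ME-180 cervical carcinoma cells with beta-lactamase reporter under NFkB response element; compounds added, then TNF alpha at 10 pM final (EC50), 5 h at 37 C. LiveBLAzer substrate 2 h, room temperature; emission 460/530 nm at 405 nm excitation.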

[12] = molecular target: Cytochrome P450 2C19 (Homo sapiens) (UniProt P33261); assay: qHTS Assay for Inhibitors and Substrates of Cytochrome P450 2C19 (AID 899); note: potency is the fitted concentration of half-maximal effect; nearly all actives have a fitted effect of over 60% in size
Chain of Cytochrome P450 2C19 (Homo sapiens) (P33261 whole entry, looked up): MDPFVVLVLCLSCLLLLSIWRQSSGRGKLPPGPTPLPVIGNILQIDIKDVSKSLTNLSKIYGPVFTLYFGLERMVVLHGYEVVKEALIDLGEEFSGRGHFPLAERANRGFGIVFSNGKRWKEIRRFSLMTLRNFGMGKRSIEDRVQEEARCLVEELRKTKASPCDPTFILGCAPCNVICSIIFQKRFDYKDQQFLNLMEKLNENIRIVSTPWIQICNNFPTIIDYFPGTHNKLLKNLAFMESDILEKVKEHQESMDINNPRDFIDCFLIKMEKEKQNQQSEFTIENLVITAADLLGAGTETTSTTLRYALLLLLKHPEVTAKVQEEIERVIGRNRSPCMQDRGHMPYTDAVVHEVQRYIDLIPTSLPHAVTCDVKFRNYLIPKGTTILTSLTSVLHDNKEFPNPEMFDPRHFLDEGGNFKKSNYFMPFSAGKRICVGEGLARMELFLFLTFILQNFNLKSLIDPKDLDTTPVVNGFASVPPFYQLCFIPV
In short: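 In 50mM KPO4, the reaction held 5nM enzyme and KM-level (10uM) Luciferin-H EGE; it ran 60 min at 37C after NADPH regeneration and a 10 min compound preincubation. Luminescence values were scaled to 57uM ketoconazole as complete inhibition.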

[13] = Confirmation and Secondary Assay for Modulators of Hemoglobin Beta Chain Splicing at IVS2 654 locus (AID 910)
In short: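 HeLa cells stably carrying EGFP interrupted by mutant beta-globin IVS2-654 intron (CMV-driven) were treated with compound for 2 days at 37C; corrected splicing was scored as total peak GFP intensity per well (488 nm excitation, 500-520 nm emission).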

[14] = qHTS Assay for Identification of Small Molecule Agonists for Hypoxia Response Element Signaling Pathway (AID 914; active = well fitted activation curve with a large enough effect in the signal ratio, with a control signal flat, not every such curve was filed as active; the % refers to the signal ratio); details: ME-180 (cervical carcinoma) HRE-bla reporter, beta-lactamase ratio, CoCl2, 17 h; hits give high values
In short: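 HRE-bla ME-180 cells with beta-lactamase reporter under hypoxia response element, compounds with EC50 CoCl2 for 17 hours at 37 C. CCF4 substrate, 460nm/530nm emission ratio gave %Activity; AC50 from titration series.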

[15] = Confirmation and Secondary Assay for Modulators of Hemoglobin Beta Chain Splicing at IVS2 705 locus (AID 930);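 note: HeLa cells stably expressing the EGFP-705 splicing reporter; GFP fluorescence per well restored by corrected splicing of the IVS2-705 intron in EGFP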
In short: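 HeLa cells stably carrying EGFP interrupted by mutant beta-globin intron 2 (IVS2-705) treated 2 days at 37C with compound; 500 nM antisense PNA as control. Correct splicing read as total peak GFP intensity per well by laser-scanning cytometry.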

[16] = molecular target: Pyruvate kinase (Leishmania mexicana) (UniProt Q27686); assay: qHTS Validation Assay for Inhibitors of Leishmania Mexicana Pyruvate Kinase (AID 945)
Chain of Pyruvate kinase (Leishmania mexicana) (Q27686 2-499 E452W): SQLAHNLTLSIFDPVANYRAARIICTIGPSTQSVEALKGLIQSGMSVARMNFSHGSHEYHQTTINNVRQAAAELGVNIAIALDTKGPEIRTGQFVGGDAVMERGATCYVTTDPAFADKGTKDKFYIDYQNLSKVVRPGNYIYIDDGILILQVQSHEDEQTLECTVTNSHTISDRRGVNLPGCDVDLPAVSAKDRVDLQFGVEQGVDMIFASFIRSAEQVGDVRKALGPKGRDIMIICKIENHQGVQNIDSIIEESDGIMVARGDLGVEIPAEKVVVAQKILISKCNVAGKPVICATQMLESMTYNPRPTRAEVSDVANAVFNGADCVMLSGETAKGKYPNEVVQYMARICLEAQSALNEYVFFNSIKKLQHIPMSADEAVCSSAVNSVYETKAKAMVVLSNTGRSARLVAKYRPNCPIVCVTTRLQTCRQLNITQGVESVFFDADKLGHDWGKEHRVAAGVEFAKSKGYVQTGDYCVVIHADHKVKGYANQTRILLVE
In short: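 Eight-point qHTS titrations in triplicate, data normalized to DMSO neutral control. Reaction: 0.2 nM LmPYK E451W mutant, 0.5 mM PEP, 0.1 mM ADP, 7 mM MgCl2, pH 7.2, one hour at room temperature; luminescent ATP detection.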

[17] = molecular target: Pyruvate kinase PKM (Homo sapiens) (UniProt P14618); assay: qHTS Assay for Activators of Human Muscle Pyruvate Kinase (AID 954; active = well fitted curve in the direction sought with a large enough effect, not every such curve was filed as active)
Chain of Pyruvate kinase PKM (Homo sapiens) (P14618 whole entry, looked up): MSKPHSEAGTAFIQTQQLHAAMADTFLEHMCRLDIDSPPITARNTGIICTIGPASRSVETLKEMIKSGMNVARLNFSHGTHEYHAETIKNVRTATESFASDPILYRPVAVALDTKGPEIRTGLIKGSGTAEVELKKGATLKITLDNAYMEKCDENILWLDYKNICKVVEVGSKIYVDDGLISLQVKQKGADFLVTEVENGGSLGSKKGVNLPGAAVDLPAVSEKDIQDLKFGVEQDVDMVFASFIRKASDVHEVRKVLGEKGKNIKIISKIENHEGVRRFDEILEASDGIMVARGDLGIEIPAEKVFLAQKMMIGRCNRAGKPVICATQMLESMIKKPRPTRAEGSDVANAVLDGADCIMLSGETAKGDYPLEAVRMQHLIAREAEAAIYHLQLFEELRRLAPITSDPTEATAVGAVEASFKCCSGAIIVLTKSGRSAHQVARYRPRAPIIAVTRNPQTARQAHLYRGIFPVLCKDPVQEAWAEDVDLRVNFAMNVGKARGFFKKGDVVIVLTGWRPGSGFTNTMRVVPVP
In short: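 Luminescence from a luciferase ATP-detection/stop reagent reported PKM2 activity. Reactions contained 0.1 nM purified human enzyme, 0.5 mM PEP, 0.1 mM ADP and 7 mM MgCl2 at pH 7.2, run 1 h at RT.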

[18] = molecular target: Alpha-galactosidase A (Homo sapiens) (UniProt P06280); assay: Counterscreen for Glucocerebrosidase Inhibitors: qHTS Assay for Human alpha-Galactosidase at pH 4.5 (AID 992)
In short: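 Enzyme at 2 nM final was combined with compound (0.7 nM to 77 uM) and 80 uM 4-methylumbelliferyl alpha-D-galactopyranoside in 50 mM citric acid, 0.005% Tween-20, pH 4.5. After 20 min at room temperature, fluorescence was read (Ex 365/Em 440 nm); AC50 came from Hill fits.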

[19] = molecular target: alpha-glucosidase (Oryza sativa, rice) (UniProt Q653V4); assay: Counterscreen for Glucocerebrosidase Inhibitors: qHTS Assay for Rice alpha-Glucosidase at pH 5.0 (AID 997)
In short: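 Rice alpha-glucosidase (4 nM final) with 400 uM 4-methylumbelliferyl-alpha-D-glucopyranoside in citrate buffer pH 5.0, 20 min at room temperature, stopped at pH 10; fluorescence 365/440 nm, compounds 0.7 nM–77 uM, AC50 from Hill fits.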

[20] = Validation of Assay for Modulators of Lamin A Splicing (AID 1459; active = well fitted curve in the direction sought with a large enough effect in the signal ratio; the % refers to the signal ratio;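 note: cells exposed to compound for two days before reading; ratio rise marks activators and ratio drop marks inhibitors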)
In short: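 Splicing correction is reported by an EGFP-containing lamin A minigene in stably transfected S3 HeLa cells, while DsRed2 controls for viability and nonspecific signal. Cells are exposed to compounds for 48 hrs before the GFP over RFP ratio is taken.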

NCCCCCCNS(=O)(=O)c1cccc2c(Cl)cccc12
Potency [1]: 7.94 µM (active) and 1.26 µM (active)
activity change, negative = inhibition [2]: -4.09%
Potency [3]: > 46 µM
Potency [4]: > 46 µM
Potency [5]: inactive
Potency [6]: inactive
outcome [7]: inactive
Potency [8]: 3.16 µM (active)
Potency [9]: 3.98 µM (active) and 2.51 µM (active)
Potency [10]: inactive
Potency [11]: inactive
Potency [12]: 0.199 µM (active)
outcome [13]: inactive
activation [14]: -27.9%
outcome [15]: inactive
Potency [16]: inactive
outcome [17]: inactive
outcome [18]: inactive
outcome [19]: inactive
outcome [20]: inactive

From PubChem BioAssay (NCATS)
